A selection: hits, their analogues and other compounds. The true share with any hit is near 4.7%.
D1 ag = Allosteric Agonists of the Human D1 Dopamine Receptor: qHTS. D(1A) dopamine receptor (Homo sapiens), P21728. HEK293 T-REx D1 cells, calcium flux, agonist mode. activation, % at 2 µM. 360,000 compounds, 1% hits. AID 504660, 2011; also: 0% is about no effect
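Inducible HEK293 T-REx D1 cells, force-coupled to calcium signalling, were plated at 4000 cells/well with tetracycline and held overnight at 30 C. After no-wash calcium dye loading, compound-evoked calcium rise over 180 s flagged agonists.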
TRHR agonist = qHTS for Small Molecule Agonists and Allosteric Enhancers of Human TRH Receptor: Primary Screen for Agonists. Thyrotropin-releasing hormone receptor (Homo sapiens), P34981. TRHR cells, calcium flux fluo-8, FDSS agonist mode. activation, % at 2 µM. 360,000 compounds, 0.18% hits. AID 493084, 2011; also: 0% is about no effect
Target sequence (P34981 whole entry, looked up): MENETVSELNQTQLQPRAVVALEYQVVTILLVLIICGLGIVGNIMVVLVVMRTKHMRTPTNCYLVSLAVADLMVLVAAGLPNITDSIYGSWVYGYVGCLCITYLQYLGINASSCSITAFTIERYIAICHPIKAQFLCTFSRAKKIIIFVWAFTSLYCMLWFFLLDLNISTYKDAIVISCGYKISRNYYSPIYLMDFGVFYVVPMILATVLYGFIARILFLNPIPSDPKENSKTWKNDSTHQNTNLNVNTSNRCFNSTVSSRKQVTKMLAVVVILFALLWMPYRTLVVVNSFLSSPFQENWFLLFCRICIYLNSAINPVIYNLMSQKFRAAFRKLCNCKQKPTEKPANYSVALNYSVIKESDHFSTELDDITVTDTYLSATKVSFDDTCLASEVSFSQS
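Agonist-mode FDSS calcium read (Ex 480/Em 530, 1 s cycles) in 1536-well TRHR cells with fluo-8 dye, after 10-cycle baseline and 23 nL compound addition; TRH at EC20 (10 nM final) added afterwards for the enhancer phase.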
TRHR enhancer = qHTS for Small Molecule Agonists and Allosteric Enhancers of Human TRH Receptor: Primary Screen for Enhancers; Thyrotropin-releasing hormone receptor (Homo sapiens), P34981; 360,000 compounds, 0.66% hits; AID 493056, 2011; enhancement, % at 2 µM; TRHR cells, fluo-8 calcium fluorescence, EC20 TRH enhancement; in the data active = enhancement above about 30%; also: 0% is about no effect
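TRHR-expressing cells loaded with fluo-8 calcium dye were read kinetically (ex 480/em 530) during compound addition, then stimulated with an EC20 of TRH (10 nM final). Enhancement of the Gq-mediated intracellular calcium response was scored.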
D1 PAM = Potentiators of Human D1 Dopamine Receptor: qHTS; D(1A) dopamine receptor (Homo sapiens), P21728; HEK293 TREx D1 cells, calcium flux, dopamine EC20 potentiation; potentiation, % at 10 µM; 360,000 compounds, 0.036% hits; AID 504651, 2011; in the data active = potentiation above about 30%; also: 0% is about no effect
D1 antag = Antagonist of Human D 1 Dopamine Receptor: qHTS | D(1A) dopamine receptor (Homo sapiens), P21728 | activity change, negative = inhibition, % at 10 µM | 360,000 compounds, 3.2% hits | AID 504652, 2011 | HEK293 TREx D1 cells, calcium flux, dopamine EC80; active compounds read low; in the data active = activity change below about -30%; also: % is scaled to controls: 0 for no effect and ±100 for the full control effect
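Tetracycline-induced HEK293 T-REx cells with force-coupled D1 receptor were loaded with a no-wash calcium dye. Compound was added after a 10 s baseline and read kinetically for 180 s; EC80 dopamine was then added and calcium flux followed another 180 s.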
Active calls of the source: *. Rule as the data show it, unless noted: active = activation above about 30%; inactive = the rest.

`COc1ccc(NCc2cc3cc4c(cc3n(CC(=O)Nc3ccccc3)c2=O)OCO4)cc1` gave D1 ag 134*, TRHR agonist -1, TRHR enhancer 2, D1 PAM 4 and D1 antag -1.
Screening Cc1ccc(S(=O)(=O)N2CCOCC2)cc1NC(=O)COC(=O)c1cccnc1Cl returned D1 ag 4, TRHR agonist 0, TRHR enhancer 0, D1 PAM -6 and D1 antag -64*.
`CCN(CC)c1ccc(NC(=O)CCc2nc3cccnc3n2Cc2cccs2)c(C)c1` gave D1 ag -2, TRHR agonist 0, TRHR enhancer 6, D1 PAM 1 and D1 antag -5.
COc1ccc(-c2noc(CN(C(C)C)S(=O)(=O)c3ccc(Br)cc3)n2)cc1 was read as D1 ag 5, TRHR agonist 6, TRHR enhancer -6, D1 PAM -2 and D1 antag -4.
For Oc1ccc(Br)cc1C1C=C(c2ccc3c(c2)OCO3)NC(c2c(F)cccc2Cl)N1 (stereo unspecified) the results were D1 ag 19, TRHR agonist 1, TRHR enhancer -2, D1 PAM -4 and D1 antag -56*.
CCCN1CCN(CCCNC(=O)Cn2c(-c3cccs3)cc3ccccc32)CC1 was read as D1 ag 6, TRHR agonist 0, TRHR enhancer -1, D1 PAM 0 and D1 antag -4.
CN(C)c1ccc(/C=C/C=N/Nc2nc(N3CCOCC3)nc(N3CCOCC3)n2)cc1 was read as D1 ag -1, TRHR agonist 1, TRHR enhancer 8, D1 PAM -8 and D1 antag -35*.
`Cc1nnc(SCC(=O)Nc2cccc(S(=O)(=O)N(C)c3ccccc3)c2)s1` gave D1 ag 34*, TRHR agonist 0, TRHR enhancer 4, D1 PAM -2 and D1 antag 6.
`CCCCOc1ccc(C(=O)CCN2CCCCC2)cc1` gave D1 ag 4, TRHR agonist 4, TRHR enhancer -12, D1 PAM -4 and D1 antag -35*.
Screening CCCN(C(=O)COc1cc(=O)n(CC)c2ccccc12)c1ccc(C(C)C)cc1 returned D1 ag 1, TRHR agonist 3, TRHR enhancer -7, D1 PAM -1 and D1 antag 1.
For O=C(NNC(=O)c1cccs1)c1ccc(F)cc1 the results were D1 ag 4, TRHR agonist 0, TRHR enhancer 36*, D1 PAM -2 and D1 antag -13.
`COc1cccc(OCCn2cc(/C=N/NC(=O)c3ccncc3)c3ccccc32)c1` gave D1 ag 3, TRHR agonist 0, TRHR enhancer 14, D1 PAM -3 and D1 antag -14.
Screening CC(=O)c1ccc(S(=O)(=O)NCc2cccnc2)cc1 returned D1 ag 2, TRHR agonist 0, TRHR enhancer 5, D1 PAM 4 and D1 antag -25.
Screening COC(=O)C1=C(C)NC(=O)NC1c1c(O)ccc2ccccc12 (stereo unspecified) returned D1 ag 1, TRHR agonist 0, TRHR enhancer 35*, D1 PAM -1 and D1 antag 8.
O=C(NCc1ccco1)c1ccccc1NS(=O)(=O)c1ccc(Cl)s1 was read as D1 ag 21, TRHR agonist 1, TRHR enhancer -11 and D1 PAM -1.
Screening Cc1ccc(NC(=O)C2CCC(CNS(=O)(=O)c3ccc4c(c3)CCCC(=O)N4)CC2)cc1F (stereo unspecified) returned D1 ag 2, TRHR agonist 0, TRHR enhancer 2, D1 PAM 2 and D1 antag -9.
Screening CCOC(=O)C1CCCN(C(=O)c2cc(-c3ccc(C)cc3)on2)C1 (stereo unspecified) returned D1 ag 1, TRHR agonist 0, TRHR enhancer -4, D1 PAM -9 and D1 antag -49*.

Assay outcomes from PubChem.
